Data on 43 compounds can be found in PubChem BioAssay AID1508625 (Wald Lab, School of Medicine, Case Western Reserve …, 2021).

Molecules are shown by their SMILES.

This test can be described thus: enhancers of NK cell killing of ovarian tumor cells, primary screen, imaging, OVCAR3, primary NK cells, calcein-AM imaging (AID 1508625).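 Note: compound given to NK cells 16 h before adding targets at 1.5 to 1 ratio.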 Conditions: OVCAR3 lysis by primary NK cells, at 5 µM; z-score: measured here: robust Z-score, single-point normalisation.

For the compound `Cc1cc(C)cc(-n2cnc3cc(C(=O)NC4CCCCC4C)ccc32)c1` (stereo unspecified), the corrected activity, negative = more killing is -2.86% and the z-score was -0.771.
As to `CCOc1cc(C(=S)N2CCCCC2)ccc1OC(=O)c1ccc(OC)cc1`, the corrected activity, negative = more killing was -5.85% and the z-score was -2.2.
With `CCCCn1c(=S)[nH]c2cc3ccccc3cc2c1=O`, the corrected activity, negative = more killing is -1.52% and the z-score was -0.403.
As for `C=CCNC(=O)c1ccc2snnc2c1`, the corrected activity, negative = more killing was -1.6% and the z-score was -0.478.
For `Cc1ccc(N2C(=O)CC(NCCc3ccc(F)cc3)C2=O)cc1` (stereo unspecified), the corrected activity, negative = more killing was -3.27% and the z-score is -1.25.
With `COc1ccc([N+](=O)[O-])cc1N=Cc1ccc(N(C)C)cc1`, the corrected activity, negative = more killing was -10% and the z-score is -2.12.
As to `Cc1ccc(C(=O)Nc2ccc3nn(-c4cccc(Cl)c4)nc3c2)cc1[N+](=O)[O-]`, the corrected activity, negative = more killing is -0.361% and the z-score was -0.128.
Take `O=C(COc1ccc(Br)cc1)NCc1ccco1`: the corrected activity, negative = more killing is -0.415% and the z-score was -0.147.
As to `O=C1C(=Cc2ccccc2)SC(=S)N1C1CCS(=O)(=O)C1` (stereo unspecified), the corrected activity, negative = more killing is -2.25% and the z-score is -0.887.
As for `O=C1C(=Cc2cccc([N+](=O)[O-])c2)Sc2ccccc21`, the corrected activity, negative = more killing is -3.79% and the z-score was -1.61.
Taken in the same sequence, the figures for `CC(C)Oc1ccc(CNC2CCOC(C)(C)C2)cc1` (stereo unspecified) were -3.04% and -1.2.
For `CC1=NN(C(=O)c2ccc(C(N)=O)cc2)C(O)(C(F)(F)F)C1` (stereo unspecified), the corrected activity, negative = more killing is -1.91% and the z-score is -0.786.
Taken in the same sequence, the figures for `CCOC(=O)c1c(-c2ccccc2)csc1NC(=O)CSc1nc2ccccc2o1` were 25.2% and 7.82.
The like results for `COCCCNC(=O)c1cc(OC)c(OC)c(OC)c1` were, in that order, -10.8% and -2.27.
For the compound `Cc1ccc(S(=O)(=O)n2cnc3ccccc32)cc1C`, the corrected activity, negative = more killing was -9% and the z-score was -2.79.
Regarding `CCN1C(=O)c2cccc3c(NC(=O)C45CC6CC(CC(C6)C4)C5)ccc1c23`, the corrected activity, negative = more killing was -12.5% and the z-score is -2.63.
Take `CC(C)NC1CCCc2c1[nH]c1ccc([N+](=O)[O-])cc21` (stereo unspecified): the corrected activity, negative = more killing was -0.558% and the z-score was -0.244.
As for `Cc1c(C(=O)NCCc2ccccc2)oc2ccc(S(=O)(=O)N3CCCC3)cc12`, the corrected activity, negative = more killing is -4.9% and the z-score is -1.22.
On to `O=C(Cc1ccccc1)Nc1ccc2oc(-c3ccc(I)cc3)nc2c1`, for which the corrected activity, negative = more killing was -1.02% and the z-score is -0.361.
The like results for `O=C(Nc1ccc2oc(-c3cccc4c(Br)cccc34)nc2c1)c1ccccc1[N+](=O)[O-]` were, in that order, -6.04% and -2.14.
Taken in the same sequence, the figures for `COc1ccc2nc3oc(C(=O)NCCc4ccc(Cl)cc4)cc3cc2c1` were -5.81% and -1.43.
For the compound `COc1ccccc1Cn1c(=S)[nH]c2cc(Cl)ccc2c1=O`, the corrected activity, negative = more killing was -3.97% and the z-score was -1.05.
With `CC(C)OC(=O)CN1CCCN(S(=O)(=O)c2ccc(F)cc2)CC1`, the corrected activity, negative = more killing was -3.05% and the z-score was -0.969.
For the compound `COc1ccccc1Nc1ncc(C(=O)N2CCC(Cc3ccccc3)CC2)c2ccccc12`, the corrected activity, negative = more killing was -5.51% and the z-score was -1.37.
Consider `CC(C)=NNC(=O)C(=O)Nc1cccc(Cl)c1`, for which the corrected activity, negative = more killing is -3.01% and the z-score is -1.56.
Taken in the same sequence, the figures for `O=C(Cn1ccc([N+](=O)[O-])n1)Nc1ccc(I)cc1` were -4.86% and -1.51.
For `Cc1ccc(C)c(N=Cc2c(C)[nH]c3ccccc23)c1`, the corrected activity, negative = more killing was -2.79% and the z-score is -1.18.
As for `CC1(C)CC(c2csc(N)n2)CCO1` (stereo unspecified), the corrected activity, negative = more killing is -2.99% and the z-score is -1.14.
The like results for `COc1cccc(NS(=O)(=O)c2ccc3c(c2)[C@H]2C=CC[C@H]2[C@@H](c2ccccc2Cl)N3)c1` were, in that order, -8.83% and -2.64.
For `CCN(C(=O)c1cc2cc3ccc(OC)cc3nc2o1)c1cccc(C(F)(F)F)c1`, the corrected activity, negative = more killing is -3.66% and the z-score was -0.898.
On to `Cc1ccc(Cl)cc1-n1c(CCC(=O)O)ccc1-c1ccccc1`, for which the corrected activity, negative = more killing is 1.25% and the z-score was 0.373.
Turning to `Cc1cccc(C(=O)N2N=C(C(F)(F)F)CC2(O)C(C)(C)C)c1` (stereo unspecified), the corrected activity, negative = more killing was -2.49% and the z-score is -0.95.
The like results for `COc1ccc(C(O)=C2C(=O)C(=O)N(CCN3CCNCC3)C2c2ccc(OC)cc2)cc1` (stereo unspecified) were, in that order, -4.32% and -1.87.
`O=C(CSc1nnc(-c2cccc(Br)c2)o1)c1ccc2c(c1)CCCC2`: the corrected activity, negative = more killing was -3.57% and the z-score is -1.33.
`COc1ccc(C2Nc3ccccc3NC3=C2C(=O)CC(c2ccco2)C3)cc1` (stereo unspecified): the corrected activity, negative = more killing is -2.08% and the z-score was -0.853.
On to `O=c1nc(C=Cc2ccc(Br)cc2)cc(C(F)(F)F)[nH]1`, for which the corrected activity, negative = more killing was 0.858% and the z-score was 0.256.
In the case of `CCc1ccc(-n2c(C)nc3cc(C(=O)NCc4cccnc4)ccc32)cc1`, the corrected activity, negative = more killing is -5.32% and the z-score was -1.43.
Take `O=C(Nc1ccc2nn(-c3cccc(Cl)c3)nc2c1)c1cccc2ccccc12`: the corrected activity, negative = more killing was -3.42% and the z-score was -1.21.
As for `CCOCCCNC(=O)c1ccc(N2CCCC2=O)cc1`, the corrected activity, negative = more killing was -4.67% and the z-score was -1.26.
Taken in the same sequence, the figures for `O=C(c1ccccc1F)N1CCN(c2cc(N3CCCCC3)c(F)cc2[N+](=O)[O-])CC1` were -2.72% and -0.843.
For the compound `O=C1C(=O)N(CCCN2CCOCC2)C(c2ccco2)C1=C(O)c1ccc(F)cc1` (stereo unspecified), the corrected activity, negative = more killing was -4.3% and the z-score is -1.86.
Taken in the same sequence, the figures for `CCC(C)NC(=O)c1ccc2c(=O)n(Cc3ccccc3OC)c(=S)[nH]c2c1` (stereo unspecified) were -7.22% and -1.91.
As for `Cc1cc([N+](=O)[O-])ccc1N=Cc1ccc(Br)s1`, the corrected activity, negative = more killing was -2.22% and the z-score was -0.944.
